Screening results: PubChem BioAssay, several laboratories
Sampled rows, rich in hits. Any-hit rate of the full collection: about 4%.
Rv3671c protease: inhibits the M. tuberculosis serine protease Rv3671c. P9WHR9. inhibition, % at 5.96 µM. hit rate 0.048% among 320,000. AID 2606; in the data active = inhibition above about 38%;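 note: extracellular domain of Rv3671c used as enzyme; 0% = enzyme with DMSO and 100% = no enzyme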
FBA Mtb inh: inhibits M. tuberculosis FBA enzyme; purified M. tuberculosis FBA, fluorescence read-out; inhibition, % at 1 µM; hit rate 2.3% among 360,000; AID 588726;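 note: 0% = vehicle and 100% = reference inhibitor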
RecA splice inh: inhibitors of M. tuberculosis RecA intein splicing | P9WHJ3 | cell-free RecA intein splicing, fluorescence | inhibition, % (no concentration beside the values) | hit rate 0.75% among 290,000 | AID 2221; in the data active = inhibition above about 30%;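 note: 0% = vehicle wells and 100% = reference inhibitor control wells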
Target sequence (P9WHJ3 whole entry, looked up, canonical isoform): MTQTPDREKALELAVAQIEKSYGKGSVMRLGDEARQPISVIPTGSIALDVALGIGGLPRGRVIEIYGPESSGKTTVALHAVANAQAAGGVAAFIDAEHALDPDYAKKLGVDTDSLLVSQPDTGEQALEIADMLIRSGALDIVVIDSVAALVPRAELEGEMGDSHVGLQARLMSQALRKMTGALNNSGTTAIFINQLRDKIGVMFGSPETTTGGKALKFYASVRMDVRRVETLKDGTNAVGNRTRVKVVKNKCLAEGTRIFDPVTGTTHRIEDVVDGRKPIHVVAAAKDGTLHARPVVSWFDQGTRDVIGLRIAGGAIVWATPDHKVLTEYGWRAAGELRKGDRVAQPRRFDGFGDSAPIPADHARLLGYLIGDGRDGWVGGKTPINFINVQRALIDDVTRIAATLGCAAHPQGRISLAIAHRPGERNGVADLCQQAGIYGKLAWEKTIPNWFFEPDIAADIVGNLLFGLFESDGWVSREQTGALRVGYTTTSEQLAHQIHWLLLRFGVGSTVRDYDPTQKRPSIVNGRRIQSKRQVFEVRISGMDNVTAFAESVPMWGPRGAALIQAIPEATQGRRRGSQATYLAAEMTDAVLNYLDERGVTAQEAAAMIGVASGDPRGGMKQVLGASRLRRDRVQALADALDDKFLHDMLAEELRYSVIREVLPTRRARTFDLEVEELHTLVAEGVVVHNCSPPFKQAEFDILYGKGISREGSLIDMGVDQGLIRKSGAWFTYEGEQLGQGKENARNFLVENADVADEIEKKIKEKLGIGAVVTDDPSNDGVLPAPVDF
UGM FP inh: Mtb UDP-galactopyranose mutase inhibition; P9WIQ1; purified UGM, fluorescence polarization probe displacement; inhibition, % at 10 µM; hit rate 0.06% among 320,000; AID 504406; in the data active = inhibition above about 10%, passing the limit was not always enough
GDH-TPI counter-1: GDH-TPI coupled enzyme inhibition counter-screen | GDH-TPI coupled enzyme counterscreen, NADH absorbance | inhibition, % at 4.8 µM | hit rate 1.2% among 360,000 | AID 588335; in the data active = inhibition above about 30%;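 note: 0% = DMSO wells and 100% = wells lacking the enzyme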
Mtb betalactam: beta-lactam sensitization of Mtb H37Rv | M. tuberculosis H37Rv growth with meropenem, percent inhibition | inhibition, % at 25 µM | hit rate 0.27% among 330,000; call rule not given here;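 note: growth measured after seven days incubation then overnight dye step; 0% = bacteria only wells and 100% = bacteria with antibiotic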
Mtb FBA inh conf: confirmation of M. tuberculosis fructose-bisphosphate aldolase inhibitors; shares compounds with FBA Mtb inh; purified M. tuberculosis FBA, fluorescence read-out; inhibition, % at 1 µM; hit rate 78% among 5,600; AID 651616;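 note: 0% = vehicle wells and 100% = reference inhibitor wells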
GDH-TPI counter-2: inhibits GDH-TPI coupling enzymes, flagging Mtb FBA hits | GDH-TPI coupled enzyme counterscreen, fluorescence | hit rate 81% among 5,600 | inhibition, % at 1 µM | shares compounds with FBA Mtb inh; in the data active = inhibition above about 10%
* marks the source's active call; other numbers are inactive results. Cut-off read from the data, not from the text of the source, unless noted: active = inhibition above about 27%; inactive = the rest.

What do the screens show for `O=C(Nc1cccc2[nH]ncc12)c1ccc(F)cc1`?
Rv3671c protease: -2; FBA Mtb inh: 1; RecA splice inh: 1; UGM FP inh: -1; GDH-TPI counter-1: 1; Mtb betalactam: -21

What do the screens show for `COC(=O)c1cc2c(=O)c3ccccc3oc2nc1/C=C/N(C)C`?
FBA Mtb inh: 32*; RecA splice inh: -7; UGM FP inh: -5; GDH-TPI counter-1: 3; Mtb betalactam: 9; Mtb FBA inh conf: 98*; GDH-TPI counter-2: 64*

How did Cc1ccc(Cn2c(C)c(C(=O)NCc3ccc(Cl)c(Cl)c3)sc2=O)cc1 do in these assays?
FBA Mtb inh: 1; GDH-TPI counter-1: 4

What do the screens show for `CN1CCN(C(=O)CCN2C(=O)S/C(=C/c3ccc(Cl)cc3)C2=O)CC1`?
Rv3671c protease: -3; FBA Mtb inh: 0; RecA splice inh: 5; UGM FP inh: -1; GDH-TPI counter-1: 22; Mtb betalactam: 0

What do the screens show for `N#Cc1nc(-c2ccccc2Cl)oc1N1CCOCC1`?
Rv3671c protease: -7; FBA Mtb inh: 33*; RecA splice inh: 3; UGM FP inh: -1; GDH-TPI counter-1: 29; Mtb betalactam: 9; Mtb FBA inh conf: 113*; GDH-TPI counter-2: 92*

What do the screens show for `CN(CC(=O)Nc1ccc(F)cc1)C(=O)c1cc(-c2ccco2)nc2ccccc12`?
Rv3671c protease: 5; FBA Mtb inh: 30*; RecA splice inh: 3; UGM FP inh: 4; GDH-TPI counter-1: 12; Mtb betalactam: -8; Mtb FBA inh conf: active; GDH-TPI counter-2: active

What do the screens show for `CC1CCCC(C)N1CC(O)COC1CCC(C(C)(C)C)CC1` (configuration not stated)?
Rv3671c protease: 3; FBA Mtb inh: 29*; RecA splice inh: -1; UGM FP inh: -1; GDH-TPI counter-1: -6; Mtb betalactam: 0; Mtb FBA inh conf: 112*; GDH-TPI counter-2: 98*

Results for COc1cccc(NC(=S)N2CCC(NC(=O)C3CCCCC3)CC2)c1 ?
Rv3671c protease: 0; FBA Mtb inh: -4; RecA splice inh: -5; UGM FP inh: 0; GDH-TPI counter-1: -8; Mtb betalactam: -2

How did Cc1ccc(C(=O)NCC(=O)OCc2nnc(-c3ccc([N+](=O)[O-])cc3)o2)cc1 do in these assays?
FBA Mtb inh: -3; GDH-TPI counter-1: 8

What do the screens show for `N=c1c(C(=O)NC2CCCCC2)cc2c(=O)n3ccccc3nc2n1Cc1cccnc1`?
Rv3671c protease: -11; FBA Mtb inh: 107*; UGM FP inh: 1; GDH-TPI counter-1: 9; Mtb betalactam: -6; Mtb FBA inh conf: active; GDH-TPI counter-2: active

How did COCCCNC(=O)/C(C#N)=C/c1c(N2CCN(c3cccc(Cl)c3)CC2)nc2c(C)cccn2c1=O do in these assays?
Rv3671c protease: -7; FBA Mtb inh: 54*; RecA splice inh: 0; UGM FP inh: 1; GDH-TPI counter-1: 5; Mtb betalactam: 88; Mtb FBA inh conf: 146*; GDH-TPI counter-2: 120*

Results for CCN1CCN(C(=O)c2ccc3c(c2)N(Cc2ccc(C)cc2)CCS3)CC1 ?
Rv3671c protease: 10; FBA Mtb inh: 26; RecA splice inh: 3; UGM FP inh: 3; GDH-TPI counter-1: 7; Mtb betalactam: 2

What do the screens show for `O=C(NCC1CC1)C1(S(=O)(=O)c2ccccc2)CC=CC1`?
Rv3671c protease: 7; FBA Mtb inh: 0; RecA splice inh: -2; UGM FP inh: -1; GDH-TPI counter-1: 1; Mtb betalactam: -4

How did Cc1ccc(N(C(=O)c2snc(C(N)=O)c2N)C(C(=O)NCC2CCCO2)c2ccc(C)o2)c(C)c1 (configuration not stated) do in these assays?
Rv3671c protease: 3; FBA Mtb inh: 23; RecA splice inh: -9; UGM FP inh: 3; GDH-TPI counter-1: 4; Mtb betalactam: 7

What do the screens show for `CCC(C)NC(=O)c1cc(-c2cccs2)nc2ccccc12` (configuration not stated)?
Rv3671c protease: 2; FBA Mtb inh: 94*; RecA splice inh: 0; UGM FP inh: 0; GDH-TPI counter-1: 21; Mtb betalactam: -2; Mtb FBA inh conf: 101*; GDH-TPI counter-2: 92*

What do the screens show for `COc1cccc(CNC(=S)Nc2ccc3c(c2)c(=O)n(C)n3Cc2ccccc2)c1`?
FBA Mtb inh: 56*; GDH-TPI counter-1: 6; Mtb FBA inh conf: 68*; GDH-TPI counter-2: 44*

Results for COCCCn1cnc2c(c1=O)c1nc3ccccc3nc1n2-c1ccc(C)cc1 ?
Rv3671c protease: -7; FBA Mtb inh: -1; RecA splice inh: 0; UGM FP inh: 0; GDH-TPI counter-1: 14; Mtb betalactam: 55

How did Cc1cn(C2CCCCC2)c(=O)n(-c2ccccc2)c1=O do in these assays?
FBA Mtb inh: 37*; GDH-TPI counter-1: 1; Mtb FBA inh conf: active; GDH-TPI counter-2: 177*

Results for CC(=O)c1ccc2c(c1)N(Cc1ccccc1)C(=O)C(C)S2 (configuration not stated) ?
FBA Mtb inh: 0; GDH-TPI counter-1: -11

What do the screens show for `CC(C)(C)C(=O)OCC12CCC(O1)C1(C)C(=O)OCC21` (configuration not stated)?
Rv3671c protease: 8; FBA Mtb inh: 47*; RecA splice inh: -1; UGM FP inh: 5; GDH-TPI counter-1: 0; Mtb betalactam: -3; Mtb FBA inh conf: -6; GDH-TPI counter-2: -4

Results for c1csc(-c2cn3ccc4ccccc4c3n2)c1 ?
Rv3671c protease: -6; FBA Mtb inh: 47*; RecA splice inh: -2; UGM FP inh: 5; GDH-TPI counter-1: 5; Mtb betalactam: 82; Mtb FBA inh conf: -4; GDH-TPI counter-2: -2

Results for Cc1ccc(-n2c(O)c(C=Nc3cc(C)on3)c3ccccc3c2=O)c(C)c1 ?
Rv3671c protease: -22; FBA Mtb inh: 47*; RecA splice inh: -11; UGM FP inh: -1; GDH-TPI counter-1: 7; Mtb betalactam: 7; Mtb FBA inh conf: active; GDH-TPI counter-2: active

What do the screens show for `CCCCNC(=O)CSc1nc(CCC)nc2ccccc12`?
Rv3671c protease: -3; FBA Mtb inh: 0; RecA splice inh: 6; UGM FP inh: -1; GDH-TPI counter-1: 3; Mtb betalactam: -5

Results for O=C(CCN1C(=O)S/C(=C\C=C\c2ccccc2)C1=O)Nc1ccc(O)cc1 ?
Rv3671c protease: -9; FBA Mtb inh: -1; RecA splice inh: 6; UGM FP inh: 1; GDH-TPI counter-1: 25; Mtb betalactam: 18
